Structures are written as SMILES. The whole screen tested about 310,000 compounds, of which about 14,000 (4.5%) showed an effect of 50% or more. Effects have a minus sign here. The list comes from a sample in which strong results are over-represented; it also holds similar structures and randomly drawn compounds.
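Further: peak tail current of the secondary pulse compared with the same well before compound.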

Sequence of human ether-à-go-go-related gene (hERG) potassium channel (Q12809 whole entry, looked up): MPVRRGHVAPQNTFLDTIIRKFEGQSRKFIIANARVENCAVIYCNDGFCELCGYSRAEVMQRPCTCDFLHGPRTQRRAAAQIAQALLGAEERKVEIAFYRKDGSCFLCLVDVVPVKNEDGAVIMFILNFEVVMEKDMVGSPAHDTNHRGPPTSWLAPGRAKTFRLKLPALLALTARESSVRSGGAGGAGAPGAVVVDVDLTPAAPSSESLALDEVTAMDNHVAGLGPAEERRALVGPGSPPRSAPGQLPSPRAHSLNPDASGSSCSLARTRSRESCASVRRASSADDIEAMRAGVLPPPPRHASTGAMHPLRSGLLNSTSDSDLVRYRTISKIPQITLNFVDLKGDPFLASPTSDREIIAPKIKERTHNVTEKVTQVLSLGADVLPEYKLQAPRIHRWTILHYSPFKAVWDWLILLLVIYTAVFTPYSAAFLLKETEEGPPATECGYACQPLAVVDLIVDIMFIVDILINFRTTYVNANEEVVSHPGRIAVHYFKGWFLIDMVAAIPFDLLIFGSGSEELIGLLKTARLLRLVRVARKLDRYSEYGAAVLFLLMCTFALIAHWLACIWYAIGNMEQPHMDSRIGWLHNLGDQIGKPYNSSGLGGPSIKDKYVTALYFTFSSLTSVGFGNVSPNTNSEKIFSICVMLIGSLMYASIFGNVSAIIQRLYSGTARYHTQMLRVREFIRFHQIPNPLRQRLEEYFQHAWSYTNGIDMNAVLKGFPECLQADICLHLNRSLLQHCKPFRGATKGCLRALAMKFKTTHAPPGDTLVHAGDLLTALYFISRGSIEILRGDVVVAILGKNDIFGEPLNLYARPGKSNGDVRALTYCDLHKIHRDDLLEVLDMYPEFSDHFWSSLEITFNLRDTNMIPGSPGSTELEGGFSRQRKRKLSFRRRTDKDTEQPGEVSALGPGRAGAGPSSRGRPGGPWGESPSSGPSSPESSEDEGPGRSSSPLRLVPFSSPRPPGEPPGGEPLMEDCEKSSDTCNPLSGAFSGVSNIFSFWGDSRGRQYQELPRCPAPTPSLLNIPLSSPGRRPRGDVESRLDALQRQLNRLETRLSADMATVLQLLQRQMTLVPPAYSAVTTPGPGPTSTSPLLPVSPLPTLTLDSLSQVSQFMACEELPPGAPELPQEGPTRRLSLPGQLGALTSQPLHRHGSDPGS

This test has as its target human ether-à-go-go-related gene (hERG) potassium channel (human, UniProt Q12809). Description: primary screen, population patch clamp on CHO cells stably expressing hERG; higher = less effect of the substance.
In the case of `COc1ccc(S(=O)(=O)N2CCCCC2)cc1NC(=O)CCNC(=O)c1ccccc1Cl`, the “hERG current change (%, negative = inhibition) at 10uM” value worked out at -11%.
For `O=c1c2ccccc2nc(-c2ccccc2)n1Cc1ccco1`, the “hERG current change (%, negative = inhibition) at 10uM” value was -30.5%.
Take `CCN(C(=O)COC(=O)c1cccnc1Nc1ccccc1F)C1CCS(=O)(=O)C1` (stereo not drawn): the “hERG current change (%, negative = inhibition) at 10uM” value is -9.99%.
For `CSCCC(NC(=O)COc1cccc2ccccc12)C(=O)O` (stereo not drawn) the value was 0.83%.
Then `COc1ccc(OCC(=O)N2CCC(n3nccc3NC(=O)C3CC3)CC2)cc1`, with 1.44%.
`O=C(NC1CC1)c1cccc(Oc2ccccc2)c1`: the “hERG current change (%, negative = inhibition) at 10uM” value is 1.52%.
Then `COc1ccc(S(=O)(=O)NCc2cccnc2)cc1C(=O)Nc1ccccc1`, with -47.9%.
For `CCN1CCN(S(=O)(=O)c2ccc(Cl)c(C(=O)N(C)Cc3cccs3)c2)CC1`, the “hERG current change (%, negative = inhibition) at 10uM” value came to -14.6%.
`CC(=O)C1=C(O)C(=O)N(c2ccc(Br)cc2)C1c1cccc([N+](=O)[O-])c1` (stereo not drawn): the “hERG current change (%, negative = inhibition) at 10uM” value is listed as 24.5%.
For `CC1CCCCN1C(=O)CSc1nnc(-c2ccco2)n1C` (stereo not drawn) the value was 4.88%; for `O=C(NCc1ccccc1)c1ccc(Br)o1`, 8.67%; for `Cc1nnc(Sc2cc(C(=O)NCCCN(C)Cc3ccccc3)c3ccccc3n2)s1`, -56.2%.
For `COc1ccc(-c2nn(-c3ccccc3)cc2C2CC(c3cccs3)=NN2C(=O)CCCC(=O)O)cc1` (stereo not drawn) the value was 17.9%; for `CCCC(=O)Nc1cccc(NC(=O)c2cccc([N+](=O)[O-])c2C)c1`, -12.8%.
For `O=C(COc1ccc(F)cc1)Nc1ccc(-n2cnnn2)cc1`, the “hERG current change (%, negative = inhibition) at 10uM” value was determined as -49.5%.
Then `O=C(NC1CCCN(Cc2ccc(Cl)cc2)C1)c1ccccc1C(F)(F)F` (stereo not drawn), with -16.9%.
Then `CCC(C(=O)OCC(=O)c1c(N)n(CC(C)C)c(=O)n(C)c1=O)c1ccccc1` (stereo not drawn), with -2.13%.
Take `CCN(CC)C(=O)N1CCc2ccccc21`: the “hERG current change (%, negative = inhibition) at 10uM” value is on record as 0.177%.
In the case of `CCOC(=O)C1(Cc2ccc(OC)cc2)CCN(C(=O)C2=CCCC2)CC1`, the “hERG current change (%, negative = inhibition) at 10uM” value is on record as -33.8%.
On to `COc1ccc2ccc(O)c(CN3CCN(S(=O)(=O)c4cc([N+](=O)[O-])ccc4C)CC3)c2c1`, for which the “hERG current change (%, negative = inhibition) at 10uM” value is -4.29%.
In the case of `O=C(NCc1ccccc1OC(F)(F)F)C1CCC(=O)N(Cc2cccc(F)c2)C1` (stereo not drawn), the “hERG current change (%, negative = inhibition) at 10uM” value is on record as -12.4%.
For `CCn1c(=O)c(C(=O)NCc2ccccc2)c(O)c2ccccc21` the value was 19.1%.
In the case of `COc1ccc(-c2noc(CCC(=O)NCCCN3CCN(c4ccccc4F)CC3)n2)cc1`, the “hERG current change (%, negative = inhibition) at 10uM” value was -61%.
For `O=C(/C(=N\Nc1ccc([N+](=O)[O-])cc1)Sc1nnnn1-c1ccccc1)c1ccccc1` the value was 17.9%; for `CN(CC(CC(=O)Nc1nncs1)c1ccccc1)S(=O)(=O)c1ccc(Br)cc1` (stereo not drawn), -55.4%.
Then `O=C(c1cccc([N+](=O)[O-])c1)N1CCN(S(=O)(=O)/C=C/c2ccccc2)CC1`, with -64.3%; and `CC1CCN(C2=NC(=O)/C(=C/c3ccc(O)cc3)S2)CC1`, with -24.7%.

The values are drawn from PMC4336329 (PLoS ONE, 2015).
